# High-throughput results from PubChem.
# TSG101-PTAP inh: qHTS Validation Assay for Inhibitors of HIV-1 Budding by Blocking the Interaction of PTAP/TSG101: Sytravon Library Screen | Tumor susceptibility gene 101 protein (Homo sapiens), Q99816 | Fluorescence polarization, FITC-PTAP peptide/Tsg101, 20 min | Potency, µM (doses to about 115 µM), hits mostly inhibitors | 44,000 tested, under 10 active; further: potency means the concentration at half of the fitted maximal effect; 0% is about no effect
#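 Compounds pinned into 10 uM Tsg101 binding domain, then 50 nM FITC-PTAP peptide added in pH 7.5 HEPES buffer; FP read after 20 min, room temperature. Total S+P intensity flags fluorescent compounds; active cut-off <25 µM, efficacy <60%.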
# GALK inhibitor: qHTS Assay for Inhibitors of Human Galactokinase (GALK): NCGC Sytravon Library Screen; recombinant GALK, Kinase-Glo ATP luminescence, 1 h; AID 1347072, 2019; Potency, µM (doses to about 57.5 µM), inactives show top-dose activity, negative = inhibition, most hits filed as inhibitors; 44,000 tested, under 10 active; P51570;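 further: plate controls were full GALK reaction for no effect and reaction lacking GALK for full effect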
# Target sequence (P51570 whole entry, looked up): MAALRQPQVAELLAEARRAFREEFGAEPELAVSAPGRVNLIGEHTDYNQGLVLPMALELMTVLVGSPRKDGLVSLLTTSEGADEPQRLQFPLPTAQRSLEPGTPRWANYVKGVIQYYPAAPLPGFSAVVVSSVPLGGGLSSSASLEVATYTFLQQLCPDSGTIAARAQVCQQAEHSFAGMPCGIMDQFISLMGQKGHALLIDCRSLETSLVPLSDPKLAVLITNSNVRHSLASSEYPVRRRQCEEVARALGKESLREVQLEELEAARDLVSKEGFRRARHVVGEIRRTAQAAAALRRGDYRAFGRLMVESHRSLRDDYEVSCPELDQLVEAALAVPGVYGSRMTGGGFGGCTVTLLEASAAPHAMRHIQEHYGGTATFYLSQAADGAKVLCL
#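 Reactions with and without enzyme served as controls. GALK at 5 nM phosphorylates 100 uM galactose using 35 uM ATP (HEPES pH 8.0, Mg2+) for 1 h at RT, with luminescence read 10 min after adding Kinase-Glo Plus.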
# B2AR arrestin ag: qHTS assay of beta-arrestin-biased ligands of beta2-adrenergic receptor: NCGC Sytravon Library Screen; HTLA Tango cells, beta-arrestin recruitment, luciferase luminescence, 18 h; Potency, µM (doses to about 46.1 µM), most hits filed as activators; 44,000 tested, under 10 active; AID 1347077, 2019;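 further: potency means the concentration at half of the fitted maximal effect; 0% = DMSO and full agonism = EC100 isoproterenol or metaproterenol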
#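 Tango cells expressing recombinant beta2-AR and beta-arrestin were treated with compounds (up to 46 microM titration) in DMEM with 1% FBS for 18 hr at 37 degrees C. Beta-arrestin recruitment drove tTA-dependent luciferase, read by luminescence; curves were fitted and classed.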
# FH mod: Identification of activators of human fumarate hydratase by quantitative high-throughput screening; Fumarate hydratase, mitochondrial (Homo sapiens), P07954; Potency, µM (titrated, usually from 79.9 µM), for inactives: at the top dose activity change, negative = inhibition, most hits filed as inhibitors; AID 1347055, 2019; FH coupled MDH/diaphorase resazurin fluorescence, 15 min; 0.22% of 54,000 active; further: potency means the concentration at half of the fitted maximal effect; on the % scale 0 is the no-effect control and ±100 the full control effect; the screen sought activators but most active calls are inhibition curves; nearly all actives have a fitted effect of over 45% in size
# NTMT1 inh: Primary qHTS for Inhibitors of N-terminal methyltransferase 1 (NTMT1): MTaseGlo Assay; N-terminal Xaa-Pro-Lys N-methyltransferase 1 (Homo sapiens), Q9BV86; NTMT1 MTase-Glo SAH luminescence, purified enzyme; Potency, µM (titrated, usually from 114 µM), without a hit: at the top dose activity change, negative = inhibition, hits mostly inhibitors; 2.5% of 59,000 active;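 further: potency means the concentration at half of the fitted maximal effect; plate controls were DMSO vehicle for no effect and no enzyme for full effect; nearly all actives have a fitted effect of over 65% in size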
# Target sequence (Q9BV86 whole entry, looked up): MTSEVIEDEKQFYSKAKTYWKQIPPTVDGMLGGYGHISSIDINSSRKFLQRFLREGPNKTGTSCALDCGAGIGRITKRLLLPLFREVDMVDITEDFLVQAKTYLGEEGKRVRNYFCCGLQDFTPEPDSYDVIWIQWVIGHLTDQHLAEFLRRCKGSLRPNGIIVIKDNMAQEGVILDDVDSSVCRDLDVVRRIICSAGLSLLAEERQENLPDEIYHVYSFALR
# DYRK1A inh-1: Assay for Inhibitors of Dual-Specificity Tyrosine-(Y)-Phosphorylation Regulated Kinase 1A (Kinase-Glo assay) | recombinant DYRK1A, Kinase-Glo ATP depletion luminescence | shares compounds with NTMT1 inh | Potency, µM (series often up to 76.9 µM), inactives show top-dose activity change, negative = inhibition, most hits filed as inhibitors | AID 2705, 2010 | 80% of 100 active
# CLK4 inh-1: Confirmation Assay for Inhibitors of CDC-like Kinase 4 (Kinase-Glo Assay): SAR round 2 | shares compounds with NTMT1 inh | recombinant Clk4, Kinase-Glo ATP luminescence, 4.5 h | Potency, µM (doses to about 76.9 µM), without a hit: at the top dose activity, negative = inhibition, actives largely listed as inhibitors | 90% of 90 active | AID 493204, 2011
# CLK4 inh-2: Kinase Inhibition Study on Inhibitors of CDC-like Kinase 4 (Reaction Biology data): SAR round 2; shares compounds with NTMT1 inh; Reaction Biology kinase assay, 10 uM ATP; Potency, µM, usual class: inhibitors; 100% of 65 active; calls by dose curve
# DYRK1A inh-2: Kinase Inhibition Study on Inhibitors of Dyrk1a (Reaction Biology data) | shares compounds with NTMT1 inh | Reaction Biology kinase assay, 10 uM ATP | Potency, µM, most hits filed as inhibitors | 90% of 65 active;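 active means compounds that showed inhibition of Dyrk1a and received a fitted potency; inactive means compounds that showed no inhibition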
# CLK2 RBC: Kinase Inhibition Study on Inhibitors of CDC-like Kinase 2 (Reaction Biology data); Reaction Biology kinase assay, 10 uM ATP; Potency, µM, actives largely listed as inhibitors; shares compounds with NTMT1 inh; 90% of 65 active;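 active means compound that inhibits Clk2 kinase in the dose series, with an IC50 potency reported; inactive means no inhibition seen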
# CLK3 inh: Kinase Inhibition Study on Inhibitors of CDC-like Kinase 3 (Reaction Biology data) | recombinant CLK3 kinase assay, 10 uM ATP | Potency, µM, actives largely listed as inhibitors | 40% of 65 active | shares compounds with NTMT1 inh;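 active means compounds that inhibited Clk3 enough in the ten-dose series to give a half-maximal potency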
# DYRK1B inh: Kinase Inhibition Study on Inhibitors of Dyrk1b (Reaction Biology data); shares compounds with NTMT1 inh; Recombinant Dyrk1b kinase assay, 10 uM ATP; Potency, µM, actives largely listed as inhibitors; 80% of 65 active;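 active means compounds whose dose response shows an inhibitor phenotype against the kinase Dyrk1b; inactive means compounds showing no inhibitor phenotype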
# CLK1 RBC: Kinase Inhibition Study on Inhibitors of CDC-like Kinase 1 (Reaction Biology data); Potency, µM, usual class: inhibitors; 90% of 65 active; recombinant Clk1 kinase assay, 10 uM ATP; shares compounds with NTMT1 inh;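 active means compounds that block the splicing kinase Clk1 enough to give a fitted half-inhibition concentration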
# Numbers without * were called inactive; i = inactive; ? = inconclusive; nt = not tested or not shown; [ ] = remark or other dose. Only a selection was taken, and hits are over-represented in it overall. Unless noted, the call rests on the fitted dose curve; in most records, active means well fitted curve in the direction sought with a large enough effect; inconclusive means small, poorly fitted or top-dose-only effect, or another doubt; inactive means no such curve, though single readings can be large; an effect the other way counts as inactive or inconclusive.
SMILES,TSG101-PTAP inh,GALK inhibitor,B2AR arrestin ag,FH mod,NTMT1 inh,DYRK1A inh-1,CLK4 inh-1,others
O=C(O)c1ccc(-c2ccc3ncnc(N4CCOCC4)c3c2)o1,nt,nt,nt,nt,-1%,nt,0.65µM*,CLK4 inh-2=3*;DYRK1A inh-2=45µM*;CLK2 RBC=33µM*;CLK3 inh=i;DYRK1B inh=34µM*;CLK1 RBC=46µM*
C[C@@H]1CC(=O)Nc2cccc(-c3cnn(C(C)(C)C)c3)c2N1,nt,nt,nt,nt,14%,nt,nt,
Oc1cccc2cc(CNc3ccccc3F)cnc12,nt,nt,nt,nt,19%,nt,nt,
Cc1ccc(CN(C)c2ncnc3ccc(-c4ccc(CO)o4)cc23)o1,nt,nt,nt,nt,?,nt,0.065µM*,
Cc1c(-c2ccc3c(c2)OCO3)oc2ccc(C(O)C(C)O)cc12 (stereo not given),nt,nt,nt,-1%[53.3 µM],2%[29.8 µM],nt,nt,
CCOC(=O)C1CCN(C(=O)C(C)(C)NC(=O)Nc2ccc3ccccc3c2)CC1,nt,nt,nt,nt,6%,nt,nt,
Nc1nonc1-c1nc2cnccc2n1C1CC1,nt,nt,nt,10%,7%,nt,nt,
O=C(O)c1ccc(-c2ccc3ncnc(NCCc4cnc[nH]4)c3c2)o1,nt,nt,nt,nt,-3%,9.2µM*,nt,
Cc1nc(CSc2ncnc3ccc(-c4ccc5c(c4)OCO5)cc23)cs1,nt,nt,nt,nt,?,2.6µM*,nt,
CC[C@H]1OC(=O)[C@H](C)C(O[C@H]2C[C@@](C)(OC)[C@@H](O)[C@H](C)O2)[C@H](C)[C@@H](OC2O[C@H](C)C[C@H](N(C)C)[C@H]2O)[C@](C)(O)C[C@@H](C)CN(C)[C@H](C)[C@@H](O)[C@]1(C)O (stereo not given in full),nt,nt,nt,-24%[53.3 µM],nt,nt,nt,
O=C([C@H](Cc1ccc(O[S+](=O)([O-])c2cccc3cnccc23)cc1)N[S+](=O)([O-])c1cccc2cnccc12)N1CCN(Cc2ccccc2)CC1,nt,nt,nt,nt,-18%[57.5 µM],nt,nt,
CN(CC1CCCCO1)c1ncnc2ccc(-c3ccc4c(c3)OCO4)cc12 (stereo not given),nt,nt,nt,nt,nt,nt,0.073µM*,
OCc1ccc(-c2ccc3ncnc(NCCc4cnc[nH]4)c3c2)o1,nt,nt,nt,nt,?,23µM*,nt,
c1nc(N2CCC(N3CCCC3)CC2)c2cc(-c3ccc4c(c3)OCO4)ccc2n1,nt,nt,nt,nt,?,23µM*,nt,CLK4 inh-2=10*;DYRK1A inh-2=i;CLK2 RBC=i;CLK3 inh=i;DYRK1B inh=i;CLK1 RBC=15µM*
CN(CC(=O)O)c1ncnc2ccc(-c3ccc4c(c3)OCO4)cc12,nt,nt,nt,nt,-13%[57.5 µM],nt,2.3µM*,
